Results from ChEMBL document CHEMBL2218924, “A broad activity screen in support of a chemogenomic map for kinase signalling research and drug discovery” (Biochem J, 2013).

Key:
[1] = target: Tyrosine-protein kinase Fer (Homo sapiens) (UniProt P16591); settings: at 10 µM
[2] = target: Tyrosine-protein kinase Fes/Fps (Homo sapiens) (UniProt P07332); settings: at 1 µM
[3] = target: Tyrosine-protein kinase Fes/Fps (Homo sapiens) (UniProt P07332); settings: at 10 µM
[4] = target: Tyrosine-protein kinase Fgr (Homo sapiens) (UniProt P09769); settings: at 1 µM
Chain of Tyrosine-protein kinase Fgr (Homo sapiens) (P09769 2-529 limits assumed): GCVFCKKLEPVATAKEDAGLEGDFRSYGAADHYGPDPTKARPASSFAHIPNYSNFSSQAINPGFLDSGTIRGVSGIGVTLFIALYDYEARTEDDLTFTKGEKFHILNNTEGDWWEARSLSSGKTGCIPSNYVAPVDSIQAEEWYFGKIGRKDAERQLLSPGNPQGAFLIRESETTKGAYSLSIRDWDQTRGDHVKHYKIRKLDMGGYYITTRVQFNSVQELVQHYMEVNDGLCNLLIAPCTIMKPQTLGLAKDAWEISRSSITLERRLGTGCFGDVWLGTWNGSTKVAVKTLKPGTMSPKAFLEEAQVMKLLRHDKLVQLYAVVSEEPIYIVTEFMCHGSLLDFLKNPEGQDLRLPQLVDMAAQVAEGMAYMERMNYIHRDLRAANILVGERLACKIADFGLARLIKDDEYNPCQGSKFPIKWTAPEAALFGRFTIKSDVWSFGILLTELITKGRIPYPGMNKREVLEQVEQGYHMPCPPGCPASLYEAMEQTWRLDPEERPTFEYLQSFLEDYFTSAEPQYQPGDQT

[5] = target: Tyrosine-protein kinase Fgr (Homo sapiens) (UniProt P09769); settings: at 10 µM
[6] = target: Vascular endothelial growth factor receptor 1 (Homo sapiens) (UniProt P17948); settings: at 1 µM
Chain of Vascular endothelial growth factor receptor 1 (Homo sapiens) (P17948 whole entry): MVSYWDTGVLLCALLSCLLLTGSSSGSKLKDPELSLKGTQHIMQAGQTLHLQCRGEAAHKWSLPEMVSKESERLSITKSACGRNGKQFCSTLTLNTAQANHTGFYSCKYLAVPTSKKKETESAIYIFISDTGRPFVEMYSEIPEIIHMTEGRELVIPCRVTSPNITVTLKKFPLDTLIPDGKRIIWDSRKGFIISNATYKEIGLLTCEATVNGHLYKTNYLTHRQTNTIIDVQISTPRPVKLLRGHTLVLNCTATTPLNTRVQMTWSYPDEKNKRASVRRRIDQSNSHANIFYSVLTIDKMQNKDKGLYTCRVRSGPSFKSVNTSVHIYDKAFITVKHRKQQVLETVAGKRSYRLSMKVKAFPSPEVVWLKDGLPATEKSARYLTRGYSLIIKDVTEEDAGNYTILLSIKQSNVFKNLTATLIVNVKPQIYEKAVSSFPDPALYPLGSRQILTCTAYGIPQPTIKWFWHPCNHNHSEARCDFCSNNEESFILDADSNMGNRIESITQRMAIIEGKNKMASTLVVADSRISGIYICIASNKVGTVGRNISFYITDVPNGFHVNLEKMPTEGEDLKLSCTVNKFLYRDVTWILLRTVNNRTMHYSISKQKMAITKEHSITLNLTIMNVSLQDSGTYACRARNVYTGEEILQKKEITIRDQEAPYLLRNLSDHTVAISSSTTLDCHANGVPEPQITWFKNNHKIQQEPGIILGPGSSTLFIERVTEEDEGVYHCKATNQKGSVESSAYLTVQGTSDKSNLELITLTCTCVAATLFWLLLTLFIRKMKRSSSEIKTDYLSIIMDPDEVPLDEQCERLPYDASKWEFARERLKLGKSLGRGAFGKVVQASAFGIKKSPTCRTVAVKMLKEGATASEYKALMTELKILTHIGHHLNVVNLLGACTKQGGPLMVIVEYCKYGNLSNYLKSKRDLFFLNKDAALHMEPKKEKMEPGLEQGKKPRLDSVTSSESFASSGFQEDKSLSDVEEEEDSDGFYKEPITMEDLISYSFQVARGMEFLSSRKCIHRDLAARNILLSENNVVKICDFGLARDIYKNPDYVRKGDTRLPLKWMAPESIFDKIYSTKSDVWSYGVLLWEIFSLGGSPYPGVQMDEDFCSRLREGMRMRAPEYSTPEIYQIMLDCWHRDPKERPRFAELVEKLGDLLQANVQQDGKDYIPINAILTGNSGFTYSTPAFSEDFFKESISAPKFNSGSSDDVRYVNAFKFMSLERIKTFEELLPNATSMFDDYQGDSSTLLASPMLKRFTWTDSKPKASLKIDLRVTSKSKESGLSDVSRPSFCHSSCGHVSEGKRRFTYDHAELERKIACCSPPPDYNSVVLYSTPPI

[7] = target: Vascular endothelial growth factor receptor 1 (Homo sapiens) (UniProt P17948); settings: at 10 µM
[8] = target: Receptor-type tyrosine-protein kinase FLT3 (Homo sapiens) (UniProt P36888); settings: at 1 µM
Chain of Receptor-type tyrosine-protein kinase FLT3 (Homo sapiens) (P36888 whole entry): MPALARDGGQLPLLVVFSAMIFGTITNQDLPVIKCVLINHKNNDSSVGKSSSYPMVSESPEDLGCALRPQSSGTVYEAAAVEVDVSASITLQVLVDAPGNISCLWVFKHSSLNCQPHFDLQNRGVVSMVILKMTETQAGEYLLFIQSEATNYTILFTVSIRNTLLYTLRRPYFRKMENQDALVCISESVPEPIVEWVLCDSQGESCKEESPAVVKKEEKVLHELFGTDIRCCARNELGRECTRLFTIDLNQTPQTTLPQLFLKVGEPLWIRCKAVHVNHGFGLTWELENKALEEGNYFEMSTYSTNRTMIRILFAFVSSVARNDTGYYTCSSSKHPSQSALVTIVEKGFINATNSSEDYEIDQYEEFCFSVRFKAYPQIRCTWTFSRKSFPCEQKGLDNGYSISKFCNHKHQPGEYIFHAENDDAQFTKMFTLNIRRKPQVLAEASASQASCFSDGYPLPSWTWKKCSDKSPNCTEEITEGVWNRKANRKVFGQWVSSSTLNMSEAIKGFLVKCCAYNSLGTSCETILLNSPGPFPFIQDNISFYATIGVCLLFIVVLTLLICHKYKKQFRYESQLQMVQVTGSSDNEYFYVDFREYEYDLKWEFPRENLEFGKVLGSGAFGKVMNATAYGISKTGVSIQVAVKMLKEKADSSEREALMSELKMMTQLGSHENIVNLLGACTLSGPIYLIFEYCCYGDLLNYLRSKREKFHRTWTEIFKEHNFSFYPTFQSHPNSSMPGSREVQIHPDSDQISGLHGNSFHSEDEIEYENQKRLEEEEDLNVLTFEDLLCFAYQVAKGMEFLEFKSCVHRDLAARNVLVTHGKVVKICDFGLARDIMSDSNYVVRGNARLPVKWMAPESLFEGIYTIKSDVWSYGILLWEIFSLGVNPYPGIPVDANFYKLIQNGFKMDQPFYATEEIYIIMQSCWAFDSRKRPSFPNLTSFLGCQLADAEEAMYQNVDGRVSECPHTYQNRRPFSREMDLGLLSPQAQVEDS

[9] = target: Receptor-type tyrosine-protein kinase FLT3 (Homo sapiens) (UniProt P36888); settings: at 10 µM
[10] = target: Vascular endothelial growth factor receptor 3 (Homo sapiens) (UniProt P35916); settings: at 1 µM
Chain of Vascular endothelial growth factor receptor 3 (Homo sapiens) (P35916 whole entry): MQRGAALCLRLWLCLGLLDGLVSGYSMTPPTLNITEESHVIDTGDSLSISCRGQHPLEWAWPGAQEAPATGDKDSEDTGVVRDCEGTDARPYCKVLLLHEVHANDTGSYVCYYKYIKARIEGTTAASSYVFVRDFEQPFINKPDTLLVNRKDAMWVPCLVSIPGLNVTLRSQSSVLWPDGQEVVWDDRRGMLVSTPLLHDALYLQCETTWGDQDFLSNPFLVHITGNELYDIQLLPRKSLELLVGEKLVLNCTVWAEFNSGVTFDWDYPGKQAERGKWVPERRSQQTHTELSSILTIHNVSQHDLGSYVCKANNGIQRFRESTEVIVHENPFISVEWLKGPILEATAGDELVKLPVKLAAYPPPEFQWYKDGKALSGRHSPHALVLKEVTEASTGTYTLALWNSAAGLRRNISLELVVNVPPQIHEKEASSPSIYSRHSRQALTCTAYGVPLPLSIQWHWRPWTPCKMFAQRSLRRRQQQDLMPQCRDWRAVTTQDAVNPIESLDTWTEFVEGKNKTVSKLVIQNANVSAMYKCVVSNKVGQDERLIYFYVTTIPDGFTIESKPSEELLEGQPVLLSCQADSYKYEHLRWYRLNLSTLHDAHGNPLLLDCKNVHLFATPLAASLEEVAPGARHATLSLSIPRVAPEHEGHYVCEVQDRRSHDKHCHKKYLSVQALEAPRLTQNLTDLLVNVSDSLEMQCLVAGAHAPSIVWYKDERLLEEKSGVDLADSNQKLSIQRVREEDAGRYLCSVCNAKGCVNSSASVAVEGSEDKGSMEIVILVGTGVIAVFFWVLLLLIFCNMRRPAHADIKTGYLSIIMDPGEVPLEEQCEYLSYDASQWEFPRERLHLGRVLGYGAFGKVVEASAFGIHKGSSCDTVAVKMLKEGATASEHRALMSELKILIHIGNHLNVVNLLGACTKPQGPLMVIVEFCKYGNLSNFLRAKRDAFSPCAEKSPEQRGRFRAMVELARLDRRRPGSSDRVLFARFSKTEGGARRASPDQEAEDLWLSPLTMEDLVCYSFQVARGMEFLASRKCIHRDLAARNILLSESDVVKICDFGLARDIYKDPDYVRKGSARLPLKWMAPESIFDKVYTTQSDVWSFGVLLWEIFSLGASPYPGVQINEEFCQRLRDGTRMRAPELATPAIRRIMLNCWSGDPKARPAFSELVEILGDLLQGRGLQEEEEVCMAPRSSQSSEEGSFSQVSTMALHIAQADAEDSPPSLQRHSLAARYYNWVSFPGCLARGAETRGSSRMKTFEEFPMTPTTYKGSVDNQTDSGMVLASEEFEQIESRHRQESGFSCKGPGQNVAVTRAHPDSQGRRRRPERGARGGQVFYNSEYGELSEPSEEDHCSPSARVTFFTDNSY

Chain of Tyrosine-protein kinase Fes/Fps (Homo sapiens) (P07332 whole entry): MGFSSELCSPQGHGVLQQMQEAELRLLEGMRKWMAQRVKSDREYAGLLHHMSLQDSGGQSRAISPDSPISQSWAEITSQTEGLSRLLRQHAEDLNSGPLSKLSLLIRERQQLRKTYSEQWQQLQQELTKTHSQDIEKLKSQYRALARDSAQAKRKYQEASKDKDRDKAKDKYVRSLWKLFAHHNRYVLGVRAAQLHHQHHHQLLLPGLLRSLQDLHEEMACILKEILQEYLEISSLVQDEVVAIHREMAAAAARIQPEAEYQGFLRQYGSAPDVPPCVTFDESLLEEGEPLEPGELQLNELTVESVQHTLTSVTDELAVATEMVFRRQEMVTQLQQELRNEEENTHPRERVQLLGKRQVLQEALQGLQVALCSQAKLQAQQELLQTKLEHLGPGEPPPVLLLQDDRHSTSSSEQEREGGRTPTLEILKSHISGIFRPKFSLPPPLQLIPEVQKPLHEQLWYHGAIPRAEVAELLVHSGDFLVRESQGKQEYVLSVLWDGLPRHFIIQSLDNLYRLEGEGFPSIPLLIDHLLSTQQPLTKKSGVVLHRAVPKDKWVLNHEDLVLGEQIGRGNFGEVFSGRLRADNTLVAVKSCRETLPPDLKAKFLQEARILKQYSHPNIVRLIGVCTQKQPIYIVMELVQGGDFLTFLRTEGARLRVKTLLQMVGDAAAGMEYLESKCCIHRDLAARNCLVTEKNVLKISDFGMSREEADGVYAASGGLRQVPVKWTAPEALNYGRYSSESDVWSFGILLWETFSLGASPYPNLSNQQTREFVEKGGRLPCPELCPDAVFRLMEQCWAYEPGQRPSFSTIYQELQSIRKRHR

Row | SMILES | residual activity [1] [%] | residual activity [2] [%] | residual activity [3] [%] | residual activity [4] [%] | residual activity [5] [%] | residual activity [6] [%] | residual activity [7] [%] | residual activity [8] [%] | residual activity [9] [%] | residual activity [10] [%]
1 | O=c1cc(-c2cccc3c2Sc2ccccc2S3)oc(N2CCOCC2)c1 | 83 | 94 | 96 | 99 | 93 | 95 | 85 | 85 | 83 | 97
2 | COc1ccc(OC)c2c(=S)c3ccccc3[nH]c12 | 92 | 89 | 103 | 94 | 99 | 90 | 77 | 83 | 73 | 89
3 | O=[N+]([O-])c1ccc(-c2nc(-c3ccc(F)cc3)c(-c3ccncc3)[nH]2)cc1 | – | 100 | 116 | 103 | 96 | 77 | 46 | 104 | 90 | 78
4 | CCOc1cc2ncnc(Nc3cccc(Br)c3)c2cc1OCC | 85 | 112 | 80 | 54 | 10 | 54 | 6 | 101 | 40 | 36
5 | N#CC(C#N)=C(N)/C(C#N)=C/c1ccc(O)cc1 | – | – | 91 | – | 96 | 96 | 90 | 100 | 86 | 94
6 | CNc1cc2c(Nc3cccc(Br)c3)ncnc2cn1 | 90 | 116 | 92 | 73 | 60 | 87 | 58 | 119 | 107 | 87
7 | CC(=O)c1ccc(N2CCOCC2)cc1O | – | 133 | 94 | 110 | 102 | 106 | 97 | 102 | 86 | 93
8 | c1ccc(-c2n[nH]c3c2oc2ccccc23)cc1 | – | – | – | – | 49 | 13 | 1 | 6 | 0 | 3
9 | Cc1cncc2cccc(S(=O)(=O)N3CCCN(C(=O)CN)C[C@H]3C)c12 | – | – | – | 99 | 53 | 82 | 63 | 100 | 86 | 78
10 | CC(=O)O/N=C1\C(=C2\C(=O)Nc3cc(Br)ccc32)Nc2ccccc21 | 92 | 107 | 97 | 10 | -1 | 24 | 1 | 3 | 0 | 2
11 | N#Cc1cnc2cnc(NCc3cccnc3)cc2c1Nc1ccc(F)c(Cl)c1 | 95 | 19 | 12 | 11 | 4 | 14 | 7 | 2 | 0 | 8
12 | O=C(Nc1cccc(Nc2nccc(Nc3cccc(C(F)(F)F)c3)n2)c1)C1CC1 | 59 | 84 | 68 | 59 | 67 | 59 | 6 | 45 | 3 | 55
13 | O=C1NC(=O)/C(=C/c2ccc3c(c2)OC(F)(F)O3)S1 | 86 | 128 | 90 | 105 | 101 | 92 | 85 | 89 | 83 | 98
14 | COc1cc2ncnc(Nc3ccc(NC(=O)c4ccccc4)cc3)c2cc1OC | 94 | – | 90 | 71 | 25 | 101 | 72 | 97 | 92 | 76
15 | N#CCCc1ccc2c(c1)-c1[nH]c3ccc([N+](=O)[O-])cc3c1CC(=O)N2 | – | 16 | 5 | 15 | 6 | 24 | 11 | 19 | 8 | 10
16 | O=C1NC(=O)/C(=C\c2ccc3nccnc3c2)S1 | 94 | 108 | 85 | 107 | 89 | 88 | 78 | 94 | 76 | 98
17 | CN(C)CCCn1cc(C2=C(c3c[nH]c4ccccc34)C(=O)NC2=O)c2ccccc21 | 81 | 125 | 14 | – | 55 | – | – | – | – | –
18 | Nc1cccc(-c2cc3c(Oc4cccc(O)c4)ncnc3[nH]2)c1 | 10 | 13 | 1 | 0 | 2 | 0 | 0 | 22 | 1 | -1
19 | c1ccc2c(-c3ccncc3)c[nH]c2c1 | 97 | 111 | 72 | – | 91 | 85 | 63 | 107 | 78 | 91

Row | SMILES | residual activity [1] [%] | residual activity [2] [%] | residual activity [3] [%] | residual activity [4] [%] | residual activity [5] [%] | residual activity [6] [%] | residual activity [7] [%] | residual activity [8] [%] | residual activity [9] [%] | residual activity [10] [%]
20 | COc1cc2ncc(-c3ccccc3)nc2cc1OC | 99 | 126 | 87 | – | – | 95 | 67 | 57 | 16 | 71
21 | O=C1NC(=O)c2cc(Nc3ccc(F)cc3)c(Nc3ccc(F)cc3)cc21 | 86 | 112 | 69 | 89 | 44 | 77 | 66 | 107 | 73 | 84
22 | COc1cccc(-c2cc(=O)c3ccccc3o2)c1N | 101 | 94 | 107 | 97 | 100 | 101 | 92 | 87 | 85 | 95
23 | c1ccc(-c2n[nH]cc2-c2ccnc3ccccc23)nc1 | – | 107 | 80 | 90 | 51 | 36 | 7 | 48 | 23 | 37
24 | Cc1cccc(-c2[nH]c(C(C)(C)C)nc2-c2ccc3c(c2)OCO3)n1 | – | – | 87 | – | 88 | 86 | 84 | – | 87 | 99
25 | COc1cc2ncnc(Nc3ccc(O)c(Br)c3)c2cc1OC | 84 | 95 | 65 | 39 | 6 | 29 | 4 | 49 | 2 | 14
26 | N#C/C(=C(\N)Sc1ccc(N)cc1)c1ccccc1C(F)(F)F | 79 | 93 | 100 | 88 | 73 | 83 | 38 | 62 | 59 | 65
27 | CO[C@@H]1[C@H](N(C)C(=O)c2ccccc2)C[C@H]2O[C@]1(C)n1c3ccccc3c3c4c(c5c6ccccc6n2c5c31)C(=O)NC4 | 14 | 15 | 9 | 7 | 4 | 4 | 1 | – | – | 1
28 | O=C1Nc2ccc(Br)cc2/C1=C\c1cc2c([nH]1)CCCC2 | – | 107 | 78 | – | 72 | 17 | 20 | 3 | 1 | 1
29 | COc1cc2ncnc(Nc3ccc(Oc4ccccc4)cc3)c2cc1OC | 76 | 102 | 90 | 7 | 2 | 18 | 4 | 39 | 11 | 7
30 | COc1ccc(C(=O)Nc2sc3c(c2C(N)=O)CCCC3)cc1OC | 91 | 123 | – | 110 | 93 | 72 | 81 | 32 | 35 | 10
31 | C[C@@H](N)[C@H]1CC[C@H](C(=O)Nc2ccncc2)CC1 | – | 108 | 108 | 103 | 90 | 118 | 108 | 97 | 95 | 100
32 | CO[C@H]1[C@@H](OC)C[C@H](C)[C@@H](OC)C2=CC(=O)C=C(NC(=O)/C(C)=C/C=C/[C@H](OC)[C@@H](OC(N)=O)/C(C)=C/[C@@H]1C)C2=O | 99 | 111 | – | 99 | 100 | 86 | 95 | 85 | 76 | 92
33 | Cc1ccc(S(=O)(=O)/C=C/C#N)cc1 | 99 | 97 | 108 | 108 | 105 | 96 | 100 | – | 89 | 98
34 | Cc1cc2ncc(-c3ccccc3)nc2cc1C | – | 107 | 93 | – | 91 | 85 | 83 | 47 | 25 | 58
35 | CN(C)c1ccc(/C=C2\C(=O)Nc3ccccc32)cc1 | 82 | 113 | 79 | 90 | 44 | 14 | 2 | 4 | 1 | 3
36 | Oc1n[nH]c2nnc(-c3c(-c4ccccc4)nn4ccccc34)cc12 | 91 | 92 | 108 | 89 | 95 | 86 | 80 | 76 | 63 | 89
37 | Nc1ccc2ncnc(NCCc3ccc(Oc4ccccc4)cc3)c2c1 | 84 | 91 | 87 | 84 | – | 54 | 26 | 33 | 9 | 15
